In the library only some 0.5% were active in any assay of this set; here they are far more common.
E coli growth-1: blocks Escherichia coli growth; OD600, 23 h; hits give low values; OD600 absorbance (no concentration beside the values); 0.21% of 330,000 active;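 active = OD600 absorbance below the run mean of sample wells minus 3.6 SD, in any replicate, cut at about 0.56 in these data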
E coli growth-2: bacterial growth inhibition, counter-screen for AddAB inhibitors. E. coli V3065 growth, OD600 absorbance, 18 h. 0.27% of 330,000 active. inhibition, % at 11.9 µM;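 active = inhibition above the campaign's mean inhibition across all tested compounds plus 3 SD, cut at about 9.9% in these data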;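 note: uninfected addAB+ strain grown without phage in ampicillin broth; 0% = DMSO wells and 100% = ciprofloxacin 0.95 µg/ml wells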
phage Ecoli inh: E. coli growth loss with phage present | growth absorbance | 0.26% of 360,000 active | inhibition, % at 11.9 µM | AID 651602; in the data active = inhibition above about 11%
Tat transport: E. coli Tat transport inhibition; E. coli MC4100 TorA-mCherry Tat export, fluorescence; 0.036% of 340,000 active; AID 488895; inhibition, % at 10 µM;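 active = mean replicate inhibition at least 50% and at least half of replicates individually reaching 50%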;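 note: exported cargo escapes ClpAP degradation while cytoplasmic cargo is degraded and loses fluorescence; 0% = median of neutral control wells and 100% = median of NaSCN control wells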
AddAB inh: less growth of phage-infected E. coli with AddAB | E. coli expressing H. pylori AddAB, absorbance growth | inhibition, % at 11.9 µM | 0.29% of 330,000 active | AID 435030; in the data active = inhibition above about 12%;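 note: 0% = vehicle wells of infected cells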
* hit, by the source's call; i = inactive; x = no result shown.

SMILES	E coli growth-1	E coli growth-2	phage Ecoli inh	Tat transport	AddAB inh
O=C1C=C(NCc2ccccc2)c2ccccc2C1=O	0.47*	x	4	-24	x
O=[N+]([O-])c1ccc(/C=N/N=C/c2ccc([N+](=O)[O-])o2)o1	x	x	8	-2	x
O=C1CCC(c2ccc(-n3ccnc3)cc2)=NN1	0.48*	1	6	24	0
Cc1cc(=O)[nH]c(SCC(=O)Nc2ccc(Br)cc2)c1C#N	0.51*	8	8	-9	10
NC(Cc1cccc2ccccc12)=NOC(=O)c1ccc2c(c1)OCO2	0.69	x	x	x	x
COC(=O)[C@]1(C)NC(c2ccc(-c3ccc(Cl)c(Cl)c3)cc2)C2C(=O)N(C)C(=O)C21 (some centres undefined)	0.71	x	x	x	x
CCOc1cccc(/C=N/NC(=S)Nc2ccccc2[N+](=O)[O-])c1O	x	9	11*	-16	12
CO[C@@]12[C@@H]3N[C@@H]3CN1C1=C(C(=O)C(N)=C(C)C1=O)[C@@H]2COC(N)=O	x	x	9	67*	x
CCOC(=O)[C@@H]1[C@H]2COc3cc(OC)ccc3[C@@H]2N2C(=O)N(c3ccc(C(F)(F)F)cc3)C(=O)[C@@]12C	x	1	3	2	2
NC(N)=NN=Cc1ccccc1Cl	0.7	x	x	x	x
CC1CCN(CCC2CCCN2S(=O)(=O)c2cccc(O)c2)CC1 (centres undefined)	0.7	x	x	x	x
CCOC(=O)N1CCN(C(=O)c2cn(CC)c3cc(N4CCN(C)CC4)c(F)cc3c2=O)CC1	x	100*	x	x	101*
CNc1nc(NCc2ccccc2)c2ccccc2n1	0.48*	0	4	-7	2
CC(=O)Nc1ccc2nc(NC(=O)c3ccco3)sc2c1	0.68	-1	-1	0	1
c1ccc(CNc2nc(N3CCN(Cc4ccccc4)CC3)nc3ccccc23)cc1	0.48*	1	3	x	2
COc1ccc(C2CC(=O)C=C(c3ccc4[nH]ccc4c3)C2)cc1OC (centres undefined)	0.69	x	x	x	x
CC(C)N1CCc2c(sc(NC(=O)c3ccc(S(=O)(=O)N4CCc5ccccc54)cc3)c2C(N)=O)C1	0.72	-1	x	62*	1
CNCC(CC1CCCCC1)NCC(Cc1ccccc1)NCCC12CC3CC(CC(C3)C1)C2 (centres undefined)	0.06*	x	x	x	x
CCn1cc(C(=O)N[C@@H](C)C(=O)NCCCO)c(=O)c2cc3c(cc21)OCO3	0.58	x	2	4	x
COc1ccccc1NC(=O)CSc1ccc(-c2ccccn2)nn1	0.7	9	12*	1	11
Cc1nc(N)c(Cc2ccc(Cl)cc2Cl)c(N)n1	0.48*	3	5	-10	5
CC(=CC(=O)OCCCCCCCCC(=O)O)CC1OCC(CC2OC2C(C)C(C)O)C(O)C1O (centres undefined)	0.12*	x	x	x	x
COc1ccc(/C=N/NC(=O)c2ccncc2)cc1OC	x	1	0	-3	3
CN(C)C(=O)C[n+]1ccc(/C=N/O)cc1	x	0	2	2	5
Cc1ccc2c(c1)N(C)/C(=C/c1cccc[n+]1C)S2	0.53*	-2	0	0	2
SMILES	E coli growth-1	E coli growth-2	phage Ecoli inh	Tat transport	AddAB inh
O=C(CSc1ccc(-c2ccccn2)nn1)c1ccc(F)cc1	0.7	11*	4	0	8
CC(=O)Nc1ccc2nc(SCC(=O)Nc3ccc(N4CCOCC4)c(Cl)c3)sc2c1	0.67	-3	3	-6	2
O=C(NOCc1ccccc1)OCc1ccccc1	0.68	x	3	1	x
CCn1cc(C(=O)O)c(=O)c2cc(F)c(N/N=C/c3ccccc3)cc21	x	-1	1	0	2
Cc1ccc2nc(SCC(=O)Nc3ccc4c(c3)OCCO4)[nH]c2c1	0.65	0	-1	-1	1
CC1CN(C(C)CO)C(=O)c2cccc(NC(=O)Nc3ccc(C(F)(F)F)cc3)c2OC1CN(C)C(=O)Nc1ccc(F)cc1 (centres undefined)	0.68	x	x	x	x
Cn1cc(C=C(C(=O)O)C(C(=O)O)=C2CCCCC2)c2ccccc21	0.72	x	x	x	x
CC1(C)c2[nH]c3ccccc3c2CC2C(=O)N(Cc3ccccc3Cl)C(=O)N21 (centres undefined)	0.68	x	x	x	x
COc1ccc(C(=O)NNC(=O)c2ccc3ccccc3c2O)cc1	0.69	3	3	-8	5
COc1c(N2CC3CCCNC3C2)c(F)cc2c(=O)c(C(=O)O)cn(C3CC3)c12 (centres undefined)	0.058*	x	x	x	x
Nc1nc(-c2ccccn2)nc(N)c1Cc1ccc(Cl)cc1Cl	0.36*	5	1	-9	1
Cc1cccnc1Nc1nc(-c2ccccn2)cs1	0.5*	2	3	-3	3
CCOC1OC(C(N)=O)=CC(c2ccc3c(c2)OCO3)C1CCCO (centres undefined)	0.66	x	x	x	x
Cc1ccc2nc(-c3ccccn3)c(Nc3ccccc3C)n2c1	0.5*	1	-2	-28	1
O=c1oc(CCCO)cc2ccc(C=Cc3cccc([N+](=O)[O-])c3)cc12	0.64	x	x	x	x
CNC(CC(C)C)C(=O)NC1C(=O)NC(CC(N)=O)C(=O)NC2C(=O)NC3C(=O)NC(C(=O)NC(C(=O)O)c4cc(O)cc(O)c4-c4cc3ccc4O)C(O)c3ccc(c(Cl)c3)Oc3cc2cc(c3OC2OC(CO)C(O)C(O)C2OC2C[C@](C)(N)C(O)C(C)O2)Oc2ccc(cc2Cl)C1O (some centres undefined)	0.4*	0	7	-37	-3
CN1CCN(C(c2cccs2)c2nnnn2Cc2ccc(F)cc2)CC1 (centres undefined)	0.45*	-2	1	1	1
C(=C\c1ccco1)/c1nc2ccccc2[nH]1	0.57	2	10	-29	7
Cc1cc([N+](=O)[O-])ccc1NC(=O)Nc1ccc(F)cc1F	0.51*	5	4	0	3
OC(CNCC1CCCO1)Cn1c2ccc(Cl)cc2c2cc(Cl)ccc21 (centres undefined)	0.55*	0	1	0	3
Cc1cccc(Nc2nc(NCc3ccco3)c3ccccc3n2)c1	0.43*	5	4	-13	2
O=C(Nc1ccccc1)Nc1cccc(Cl)c1	0.5*	5	10	-4	5
CC(C)C[C@@H]1CN=C(N)N1C[C@@H]1CCCN1C[C@@H](C(C)C)N1C[C@@H](Cc2ccccc2)N(CCCC2CCCC2)C1=N	0.46*	1	1	10	2
Cc1ccc(CN=c2c([N+](=O)[O-])nn(-c3ccc4c(c3)OCCO4)n2O)cc1	0.69	1	4	-6	3
Cc1nc2ccccc2n1N=Cc1ccc([N+](=O)[O-])o1	0.29*	x	x	x	x
SMILES	E coli growth-1	E coli growth-2	phage Ecoli inh	Tat transport	AddAB inh
CCCCC(=O)NC(c1ccc(OC)cc1)c1ccc2cccnc2c1O (centres undefined)	x	x	10	x	x
CS(=O)(=O)c1ccc(C(=O)NC(Cc2ccccc2)c2ccccc2)cc1 (centres undefined)	0.69	2	1	9	3
Cc1cccc(-c2cc(=O)c(C(=O)O)cn2-c2ccc(F)cc2F)c1	0.56	1	2	7	4
CC1C=C(C(=O)NCc2nc3ccccc3[nH]2)OC(OCc2ccc(CO)cc2)C1 (centres undefined)	0.68	x	x	x	x
COc1ccc(C2CC(=O)C=C(c3ccc4c5c(cccc35)CC4)C2)cc1 (centres undefined)	0.75	x	x	x	x
N#CC(C#N)=NNc1ccc([N+](=O)[O-])cc1	0.33*	1	6	25	3
CCc1ccc2[nH]c3nc(N/N=C/c4ccc(O)cc4O)nnc3c2c1	x	11*	8	-20	11
NC(=O)c1cc(C(=O)c2ccc(Cl)cc2Cl)c[nH]1	0.5*	1	2	-13	3
CCC(C(=O)NC1C(=O)N2C(C(=O)O)=C(CSc3nnc(C)s3)CSC12)c1ccccc1 (centres undefined)	0.63	0	4	-3	0
